Assay outcomes deposited in PubChem by National Center for Advancing Translational Sciences (NCATS).
Compounds with a hit are over-represented: about 6.5% of the library has one in this group of screens.
Lassa entry inh: blocks Lassa virus binding to or entry into cells; Lassa virus pseudotype entry inhibition, cell reporter; Potency, µM (top dose mostly 37.9 µM), inactives show at the highest dose activity change, negative = inhibition, most hits filed as inhibitors; actives 1.2% (n = 300,000); AID 540256; calls by dose curve; tested in HEK293 cells; also: potency is read from the fitted curve at half-maximal effect; nearly all actives have a fitted effect of over 50% in size
Marburg entry inh: Marburg virus entry inhibition; Marburg virus pseudotyped entry inhibition, cell reporter; Potency, µM (highest dose often 37.8 µM), without a hit: top-dose activity change, negative = inhibition, most hits filed as inhibitors; actives 1.8% (n = 300,000); AID 540276; calls by dose curve; tested in HEK293 cells; also: potency is read from the fitted curve at half-maximal effect
HCMV antiviral: blocks human cytomegalovirus replication; HFF cells, HCMV-luciferase reporter, 72 h; active compounds read low; activity change, negative = inhibition, % at 57.5 µM; actives 4.5% (n = 410,000); in the data active = activity change below about -60%; inconclusive = no clear call, values can overlap the other calls; inactive = above about -39%
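Two-dose cell screen: HFF monolayers treated with compounds and infected with luciferase-expressing HCMV at 1 PFU/cell, 72 h at 37C, then lysed for luciferase measurement.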
Vaccinia Venus: inhibitors of vaccinia virus (Venus reporter); Potency, µM (top dose mostly 36.5 µM), inactives show at the highest dose activity change, negative = inhibition, hits mostly inhibitors; actives 0.46% (n = 330,000); Vaccinia virus Venus reporter expression, fluorescence; calls by dose curve; tested in A549 cells; also: potency is read from the fitted curve at half-maximal effect; nearly all actives have a fitted effect of over 30% in size
Vaccinia mCherry: vaccinia inhibition (mCherry reporter). Vaccinia virus mCherry reporter infection, fluorescence. Potency, µM (titrated, usually from 36.5 µM), inactives show at the highest dose activity change, negative = inhibition, usual class: inhibitors. actives 0.63% (n = 310,000). AID 720579; calls by dose curve; tested in A549 cells; also: potency is read from the fitted curve at half-maximal effect; nearly all actives have a fitted effect of over 35% in size
FMDV inh: foot and mouth disease virus antiviral activity | Potency, µM (titrated, usually from 57.9 µM), without a hit: top-dose activity change, negative = inhibition, most hits filed as inhibitors | actives 1.2% (n = 410,000) | FMDV antiviral cell-based qHTS | AID 1159524; calls by dose curve; tested in HEK293T cells; also: read-out not given here; potency is read from the fitted curve at half-maximal effect; nearly all actives have a fitted effect of over 45% in size
The depositor's hits bear a star; i = inactive; ? = inconclusive; . = not tested or not shown; + = active, no number; [ ] = remark or other dose. % is scaled to controls: 0 for no effect and ±100 for the full control effect.

SMILES	Lassa entry inh	Marburg entry inh	HCMV antiviral	Vaccinia Venus	Vaccinia mCherry	FMDV inh
CCN1CCN(c2ccc(NC(C)=O)cc2Cl)CC1	-14%	2%	29	.	.	12%
O=C(NCC1CCCO1)C(c1ccc(F)cc1)N(C(=O)Cn1nnc(-c2ccc(F)cc2)n1)c1cccc(O)c1 (stereo not given)	-1%	10µM*	?	-14%	i	-27%
CCc1sc(C(=O)Nc2ncccc2O)cc1C	?	6.3µM*	?	-25%	-29%	-54%
Cc1cc[n+](CC(=O)c2ccc3c(c2)OCCO3)cc1	10%	-11%[46.1 µM]	-34	3%	-7%	-13%
CC(C)(C)c1ccc(O[C@@H]2[C@H](O)CO[C@@H]2C=CC#Cc2ccccc2)cc1	.	-9%[14.2 µM]	.	.	.	.
O=C(NCCN1CCN(C(=O)c2ccc(Br)cc2)CC1)c1ccc(Br)cc1	-21%[46.1 µM]	-1%[46.1 µM]	-66*	-10%	-13%	?
CCCCOc1ccc(CC(=O)N(C)OC)cc1	.	.	.	-14%	25%	.
C[C@H]1CC[C@H]2C(=O)N(Cc3ccccc3)C[C@@H](O)CN2[C@H]1c1ccc(Br)cc1	.	-33%[14.2 µM]	.	.	.	.
Cc1ccc(CNC(=O)c2ccc(COc3ccccc3)cc2)cc1	?	-4%	-63*	-14%	i	15%
O=Cc1cnc(N2CCN(c3ccccc3)CC2)s1	2%[46.1 µM]	?	14	-8%	-10%	-2%
O=C(CCN1C(=O)/C(=C/c2ccc(F)cc2)SC1=S)N[C@@H](CO)Cc1ccccc1	.	.	-64*	.	.	0%
Clc1ccc(Nc2ncnc3ccc(Br)cc23)cc1	-23%	?	-83*	?	?	.
CS(=O)(=O)CC[C@H](C(=O)n1nnc2ccccc21)N1C(=O)c2ccccc2C1=O	.	-5%[46.1 µM]	.	.	.	.
CC(C)(C)c1ccc(/C=N/Nc2cccc(C(=O)O)c2)cc1	.	.	160	.	.	45µM*
Cc1nc2ccccc2c(=O)n1/N=C/c1ccc(O)cc1O	29%[46.1 µM]	-6%[46.1 µM]	-24	-11%	?	-18%
CCc1cc2c3c(c1)C1(C(=O)N3C(C)(C)C=C2C)C(C#N)=C(N)Oc2[nH]c(=O)[nH]c(=O)c21 (stereo not given)	?	?	-75*	-5%	-12%	-30%
O=C1C=CC(=O)N1CCCCCCN1C(=O)C=CC1=O	?	?	-102*	-26%	-27%	40µM*
Cc1cccc(NC(=O)CSc2nnc(CNC(=O)c3ccc(S(=O)(=O)N(C)C)cc3)n2-c2cccc(C)c2)c1	14µM*	-36%	-14	-10%	-2%	31%
CCc1nnc(NC(=O)COc2ccc(N(C)S(=O)(=O)c3ccc(C)cc3)cc2)s1	.	.	-102*	.	.	-13%
CNc1nc2cnc(Nc3cccc(F)c3)cc2n1CCOC	.	.	15	.	.	.
Fc1ccc(-c2nc(-c3c[nH]c4ccccc34)cs2)cc1	.	.	.	-13%	i	.
COc1cccc(CN2C(=O)c3ccccc3Sc3ccc(C(=O)OCc4ccco4)cc32)c1	-29%[46.1 µM]	.	11	-16%	-21%	-7%
CCOC(=O)CN1C(=O)NC(c2cccc(F)c2)C(C(=O)OC)=C1C (stereo not given)	.	-24%[14.2 µM]	.	.	.	.
CN1CCN(c2ccc([N+](=O)[O-])c3no[n+]([O-])c23)CC1	0.32µM*	0.56µM*	-98*	?	?	5µM*
O=C(NCCc1ccc(Cl)cc1)c1ccc2nc(Cc3ccccc3)oc2c1	?	.	-9	8%	-4%	-16%
SMILES	Lassa entry inh	Marburg entry inh	HCMV antiviral	Vaccinia Venus	Vaccinia mCherry	FMDV inh
CN(c1ccc(NC(=O)Nc2ccc(OC(F)(F)F)cc2)cc1)c1ccnc(Nc2cccc(S(N)(=O)=O)c2)n1	25µM*	.	.	.	.	.
Cc1ccc(NC(=O)CSc2nc(N)c3c4c(sc3n2)CSC(C)(C)C4)cc1	21µM*	?	33	?	-7%	?
CCN(CC)c1nc(-c2ccccc2)nc2ccccc12	-9%	?	-63*	-17%	-7%	?
O=C1[C@H](Cc2ccccc2)NC/C=C\C[C@@H](c2ccco2)N1Cc1ccccc1	.	.	.	-14%	-5%	.
CN1CCN(c2nc(-c3ccncc3)nc3ccccc23)CC1	-5%	7.9µM*	-21	-29%	-5%	-15%
Cc1ccc2cc(C(c3nnnn3Cc3ccccc3)N3CCc4ccccc43)c(=O)[nH]c2c1 (stereo not given)	?	?	-7	.	.	23%
COC(=O)Cc1ccc(NC(=O)c2ccc3c(c2)C(=O)N(Cc2cccnc2)C3=O)cc1	-2%[46.1 µM]	0%[46.1 µM]	26	-21%	i	?
Cc1ccc(S(=O)(=O)CC(=O)Nc2ccc(S(=O)(=O)Nc3ccccn3)cc2)cc1	.	.	9	.	.	53%
CC(=O)Nc1ccc(S(=O)(=O)N2CC3(C)CC2CC(C)(C)C3)cc1 (stereo not given)	?	?	?	-7%	-4%	10%
COc1ccccc1-n1c(SCC(=O)NC2CCS(=O)(=O)C2)nc2cc([N+](=O)[O-])ccc21 (stereo not given)	2%	4%	19	-18%	-18%	-24%
COc1ccc(S(=O)(=O)Nc2ccc3oc4c(c3c2)CCCC4)cc1	?	10µM*	9	-19%	?	25%
CC(C)COCc1ccc(O)c2ncccc12	?	?	?	?	10µM*	-15%
COc1cc(OC)c(NC(=O)NCc2cccn2Cc2ccccc2)cc1Cl	-3%[46.1 µM]	.	-30	-3%	-9%	-8%
CCN1CCN(c2ccc(S(=O)(=O)N3CCCCC3)cc2NC(=O)c2ccc([N+](=O)[O-])o2)CC1	?	?	-28	10µM*	4µM*	-3%
CCN(CC)S(=O)(=O)c1ccc(C(=O)O)cc1	6%[46.1 µM]	-10%[46.1 µM]	-8	-4%	-14%	-2%
CCN1CCN(CCCNC(=O)c2cc3c(s2)-c2c(C)cccc2OC3)CC1	.	10µM*	-2	?	?	0%
Cc1cc(C)c(C#N)c(SCc2cn3ccccc3n2)n1	16%	19%	-77*	-21%	-6%	-21%
COc1ccc(Cl)cc1NC(=O)CCCS(=O)(=O)c1nc(-c2ccc(OC)c(OC)c2)cc(C(F)(F)F)n1	-4%[46.1 µM]	?	-99*	-13%	-12%	?
CC(=O)NC(Cc1ccc(N(CCCl)CCCl)cc1)C(=O)NC(C(=O)O)C(C)C (stereo not given)	-14%	6%[46.1 µM]	4	-8%	i	-15%
COC(=O)CCC(=O)N(CCN(C(=O)CCC(=O)OC)c1ccccc1)c1ccccc1	-1%[46.1 µM]	-14%[46.1 µM]	-95*	-4%	-1%	-10%
O=C(COC(=O)[C@H](Cc1c[nH]c2ccccc12)NC(=O)c1ccc(Cl)cc1)Nc1ccc2c(c1)OCO2	22%	-7%	51	.	.	48%
COc1ccc(Nc2oc(-c3ccc(COc4ccccc4C)o3)nc2C#N)cc1	-4%[46.1 µM]	-21%[46.1 µM]	-7	-25%	-26%	?
O=C(/C=C/c1ccc(F)cc1)NCC1Cc2cccc(-c3ncccn3)c2O1 (stereo not given)	.	.	.	-8%	-18%	-14%
O=C(NCc1ccco1)c1ccc2c(c1)N(Cc1ccccc1)C(=O)CS2	?	?	?	-11%	-15%	-14%
